Compounds without any hit were thinned out: in the full panel of roughly 79,000, 15% have a hit. No stated cut-off is given here; in the data, active means growth inhibition above about 70%; inactive means the rest.
Assays:
[1] = NCI Yeast Anticancer Drug Screen. Data for the rad50 strain (AID 155);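 further: 0% = growth of vehicle-only cultures of the same strain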; details: S. cerevisiae rad50 strain growth inhibition; at 50.0 µM; stronger effect = higher value
Summary of the method: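 Readout: growth inhibition relative to vehicle-treated cultures. Compound exposure was carried out in a genetically defined yeast strain deficient in DNA damage repair.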

[2] = NCI Yeast Anticancer Drug Screen. Data for the mec2-1 strain (AID 157); details: S. cerevisiae mec2-1 strain, at 50.0 µM, stronger effect = higher value
Summary of the method: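 Growth inhibition is read against vehicle-treated controls after compound exposure of the mec2-1 yeast strain, which is defective in DNA damage repair or cell cycle control.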

[3] = NCI Yeast Anticancer Drug Screen. Data for the sgs1 mgt1 strain (AID 161);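 further: 0% = growth of cultures given vehicle only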; details: S. cerevisiae sgs1 mgt1 strain, at 50.0 µM, stronger effect = higher value
Summary of the method: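 This yeast growth screen uses a strain with defined DNA-repair lesions; compound-treated growth is compared with vehicle-treated growth.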

[4] = NCI Yeast Anticancer Drug Screen. Data for the cln2 rad14 strain (AID 165);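 further: 0% = growth equal to vehicle treated cultures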; details: S. cerevisiae cln2 rad14 strain, at 50.0 µM, stronger effect = higher value
Summary of the method: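 Growth inhibition, relative to vehicle-treated controls, is the read-out. The test organism is a yeast strain with defined genetic alterations, cln2 rad14.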

[5] = NCI Yeast Anticancer Drug Screen. Data for the bub3 strain (AID 167); details: S. cerevisiae bub3 mutant strain, at 50.0 µM, stronger effect = higher value
Summary of the method: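 Readout: yeast growth inhibition, expressed relative to vehicle-only wells. The test organism is a mutant strain from a panel with lesions in DNA repair or checkpoint genes.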

[6] = NCI Yeast Anticancer Drug Screen. Data for the mlh1 rad18 strain (AID 175); details: S. cerevisiae mlh1 rad18 strain growth inhibition; at 50.0 µM; stronger effect = higher value
Summary of the method: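 Cells of a genetically altered yeast strain, deficient in DNA damage repair, were treated with compound. Their growth was then compared with that of vehicle-treated cultures to give inhibition.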

Measured: growth inhibition

COCCN(CCOC)C(=O)Nc1cccc(Cl)c1
inactive: [1] 30.4% | [2] 6.3% | [3] 15.9% | [4] 8.35% | [5] 5.45% | [6] 10.2%

BrC1(Br)C2COCOCC21 (stereo not given)
inactive: [1] -9.6% | [2] -1.4% | [3] -1.05% | [4] 0.55% | [5] -4.75% | [6] 8.05%

CCOc1ccc(-n2c(=O)c(N=Nc3ccccc3Cl)c(O)n(-c3ccc(Br)cc3)c2=S)cc1
inactive: [1] 38.5% | [2] 17.9% | [3] 52.1% | [4] 12.7% | [5] -11.7% | [6] 5.8%

Cc1cc(C)c(C)c(CC(C)(COS(C)(=O)=O)COS(C)(=O)=O)c1C
inactive: [1] 8.6% | [2] 11% | [3] 27.1% | [4] 39.2% | [5] 5.85% | [6] 28.1%

N#Cc1c(N)[nH]c(=S)c(C#N)c1-c1ccccc1
inactive: [1] 45.9% | [2] 35.5% | [3] 47.4% | [4] 33.5% | [5] 31.4% | [6] 35.1%

From PubChem BioAssay (NCI)
